Laboratory results reported in PubChem BioAssay (NCI).
About 79,000 compounds went through this panel and 15% of them were active in at least one assay; those are over-represented in the sample as a whole. Unmarked numbers belong to inactive results. Active and inactive are the calls of the source. No stated cut-off is given here; in the data, active means growth inhibition above about 70%; inactive means the rest. Where a SMILES comes first, the peptide text is derived from it. [ ]: non-standard residue; d: D form. ξ: configuration not given here. ξF = NC(Cc1ccccc1)C(=O)O

Experiment: NCI Yeast Anticancer Drug Screen. Data for the mlh1 rad18 strain (AID 175)
Settings: S. cerevisiae mlh1 rad18 strain growth inhibition; at 50.0 µM; stronger effect = higher value
In short: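 Genetically defined yeast (DNA repair-deficient) exposed to compounds; growth inhibition determined relative to vehicle.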

Point of comparison: CCn1c2[n+](c3ccccc31)CCC2, growth inhibition 3.65%. Against it:
- C=CC1=C(C)C2=NC1=CC1=NC(=C(CC)/C1=C\O)C=C1N=C3C(=C1C)C(=O)[C@H](C(=O)OC)C3=C1NC(=C2)[C@@H](C)[C@@H]1CCC(=O)O — lower, -15.9%
- CCOC(=O)c1cc(C)nc2c1c(=O)n(-c1ccccc1)c(=O)n2CCCCN1CCN(c2ncccn2)CC1 — lower, -38.5%
- CC1(C)OC(=O)C(=Cc2c(Cl)cccc2Cl)C(=O)O1 — lower, -7.3%
- C=CCNC(=S)N/N=C\c1cc(OC)c(OC)c(OC)c1 — lower, -34.6%
- COc1ccc2c(C)cc(N/N=C/c3ccc(C)s3)nc2c1 — lower, -12.1%
- COc1ccc(/C=C(\C#N)c2ccc(C)cc2)cc1OC — higher, 38.1%
- CCOC(=O)C1CCC(C(=O)OCC)N1c1ccc(C=O)cc1 (configuration not stated) — lower, -3.45%
- C[n+]1ccccc1/C=C/c1cccc(O)c1 — higher, 17.8%
- COc1ccc(CCN2C(=O)CSC2=S)cc1OC — lower, -2.6%
- C=C(CCC(C(=O)O)C1CCC2(C)C3=C(CCC12C)C1(C)CCC(O)C(C)(C)C1CC3)C(C)C (configuration not stated) — lower, -8.25%
- O=C1Nc2ccccc2/C1=N/N=C/c1cc(Cl)cc(Cl)c1O — higher, 20.1%
- COC(=O)C(C)CN1CC(C)OC(C)C1 (configuration not stated) — lower, -13.2%
- COc1cc(/C=N/NC(=O)c2ccncc2)cc(OC)c1OC — lower, -16.5%
- COC(=O)C1=CCCC2CN3CCc4c([nH]c5ccccc45)C3CC12 (configuration not stated) — higher, 18%
- Cn1/c(=N\N=C\C(=O)O)sc2ccccc21 — higher, 10.1%
- CCOc1ccc(N2C(=O)C3C4c5ccccc5C(c5ccccc54)C3C2=O)cc1 (configuration not stated) — higher, 29%
- COc1ccc(-c2cc(=O)c3c(C)cc(O)cc3o2)cc1OC — higher, 44.2%
- C[C@@H]1C[C@](O)([C@@H](C)Cl)C(=O)O[C@@H]2CCN3CC=C(COC(=O)[C@]1(C)O)[C@H]23 — lower, -30.6%
- COc1ccc(C2c3cc4c(c(OC)c3CC3OCC(=O)C32)OCO4)cc1OC (configuration not stated) — lower, -4.3%
- O=C1C=CC=C/C1=C1\N=C(c2ccccc2OCC(=O)c2ccc(Br)cc2)SS1 — lower, -43.5%
- COc1cc(-c2cc(=O)c3c(C)cc(O)cc3o2)cc(OC)c1OC — higher, 45.6%
- O=S(=O)(O)c1cc(O)c2c(O)cc(S(=O)(=O)O)cc2c1 — lower, -4.7%
- CN(C)c1ccc(P(c2ccc(N(C)C)cc2)c2ccc(N(C)C)cc2)cc1 — lower, -25.2%
- NC(Cc1ccccc1)C(=O)NCC(=O)NCC(=O)O (stereo not drawn) (H-[ξF]-Gly-Gly-OH) — higher, 4.55%
- CCOC(=O)NC(C)(C)CN(C(=O)OCC)c1ccccc1 — lower, -10.7%
- COc1ccc(CNc2ccccn2)cc1 — higher, 40.2%
- O=C(CN1C(=O)c2ccccc2C1=O)c1ccc(Br)cc1 — higher, 12.9%
- NNc1[nH]c(=S)[nH]c1C(N)=O — lower, -11.7%
- O=C(O)C1(c2ccc(Cl)cc2)CCCC1 — higher, 60.6%
- Cc1c(Cl)cccc1NCN1C(=O)c2ccccc2C1=O — higher, 31.5%
- COC(=O)C(C(=O)C(=O)Nc1c(C)cccc1C(C)(C)C)c1nc2ccc(Cl)cc2[nH]c1=O (configuration not stated) — higher, 12.7%
- CCCCCCCCCCCCC/C=C/[C@H]1[C@@H](C(=O)OC)N1S(=O)c1ccc(C)cc1 (some centres not stated) — lower, -43.5%
- Cc1ccc(OCC2OC(n3cnc4nc(N)nc(Cl)c43)CC2Oc2ccc(C)cc2)cc1 (configuration not stated) — lower, 2.6%
- COc1ccc2nc(NC(=O)/C(C#N)=C/c3ccccc3)sc2c1 — lower, -5.7%
- Cc1cccc(-c2nc3cc(Cl)ccc3c(=O)o2)c1 — higher, 6.6%

In the case of CCCCCCCCCC(O)CC(=O)c1c(O)cccc1O (configuration not stated), the growth inhibition is reported as 78.7% (active).
